# PubChem BioAssay AID504454 (NMMLSC, 2011)
# Hit rate of the full screen: of about 340,000 compounds, about 1,400 (0.41%) were called active. The sample holds actives, similar compounds and a random draw of the others, so the mix is not that of the screen.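 The calls were made as follows: active = response above a set limit, near 3 SD of response in nonfluorescent compounds (cut at about 42% in these data); inactive = the rest.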
# Target: Beta-2 adrenergic receptor (Homo sapiens) (UniProt P07550)
# Sequence (P07550 whole entry, looked up): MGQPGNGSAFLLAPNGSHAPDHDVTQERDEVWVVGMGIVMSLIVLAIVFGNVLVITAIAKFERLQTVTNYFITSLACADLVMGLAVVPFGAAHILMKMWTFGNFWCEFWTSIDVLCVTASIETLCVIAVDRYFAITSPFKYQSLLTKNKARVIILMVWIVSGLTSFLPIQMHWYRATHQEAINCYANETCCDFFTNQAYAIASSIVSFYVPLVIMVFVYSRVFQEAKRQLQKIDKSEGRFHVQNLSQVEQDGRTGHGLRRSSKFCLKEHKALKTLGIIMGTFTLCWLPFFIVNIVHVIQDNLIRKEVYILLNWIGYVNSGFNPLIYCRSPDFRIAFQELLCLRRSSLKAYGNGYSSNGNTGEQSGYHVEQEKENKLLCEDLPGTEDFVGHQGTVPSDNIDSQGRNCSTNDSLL
# Assay: beta2AR agonists driving receptor internalization, primary screen, cell-based, FAP fluorogen, flow cytometry (AID 504454)
# Conditions: Am2.2-beta2AR cells, hits give high values, concentration not given here
row,SMILES,response
1,CC(NC(=O)c1ccccc1)C(=O)Nc1ccccc1 (stereo not drawn),-0.42% (inactive)
2,C#CCOCCOCCOCCNc1nc(N2CCN(C(=O)Cn3cc(CCO)nn3)CC2)nc(N2CCN(C(=O)[C@H](CCCCN)n3cc(CCCC)nn3)CC2)n1,0.16% (inactive)
3,COc1cc(/C=C2\SC(=O)NC2=O)ccc1OCc1ccc(Cl)nc1,12.6% (inactive)
4,CC(C)CCNC(=O)c1ccc2c(Cl)c3c(nc2c1)CCC3,-1.39% (inactive)
5,O=C(NCC1CC1)c1onc(CSc2ccccc2)c1C(=O)NCC1CC1,-4.02% (inactive)
6,Cc1cc(C)nc(S/C=C/C(=O)c2ccccc2)n1,41.9% (inactive)
7,O=C(O)CCCn1cc(NC(=O)COc2cccc(Cl)c2)cn1,15.6% (inactive)
8,COc1ccc(S(=O)(=O)N2CCCC(C(=O)Nc3ccc(NC(=O)c4ccccn4)cc3)C2)cc1 (stereo not drawn),46.4% (active)
9,COC(=O)c1ccc(OCC(=O)NC(C)(C)C)cc1,6.76% (inactive)
10,COc1ccc(NC(=O)CN(C)C(=O)c2cccc(S(=O)(=O)N3CCN(c4ccccc4)CC3)c2)cc1,6.13% (inactive)
11,CCc1cc(-c2nnc(SCC(=O)NC3CC3)n2C)cs1,-9.66% (inactive)
12,CSc1nc(-c2ccccc2)nc(C(Cl)Cl)n1,81.7% (active)
13,CN/C(=C\[N+](=O)[O-])NCCSCc1csc(CN(C)C)n1,-4.88% (inactive)
14,Cn1c(=O)oc2cc(S(=O)(=O)NCCC(=O)NCc3ccccc3Cl)ccc21,0.87% (inactive)
15,CC(=O)Nc1ccc(S(=O)(=O)N(C)c2nc3ccccc3nc2Cl)cc1,0.46% (inactive)
16,Oc1ccccc1C1=NN(c2ccccc2)C(c2ccccc2)C1 (stereo not drawn),13.4% (inactive)
17,COc1ccc(OC)c(/C=N/NC(=O)CSc2nnc(C)n2-c2ccccc2)c1,8.61% (inactive)
18,CC(NC(=O)c1ccccc1C(=O)O)c1ccc(-n2ccnc2)cc1 (stereo not drawn),-8.08% (inactive)
19,Cc1ccc2[nH]c(=O)c(CN(C)S(=O)(=O)c3cccc4nonc34)cc2c1,-5.68% (inactive)
20,O=C(Nc1cccnc1)c1ccc(Cl)cc1[N+](=O)[O-],0.76% (inactive)
21,O=C(Nc1ccc([N+](=O)[O-])cc1)C1CC12CCC2 (stereo not drawn),-2.03% (inactive)
22,CC(C)OC(=O)c1ccc(COc2ccc3ccc(=O)oc3c2)o1,-3.14% (inactive)

row,SMILES,response
1,COC(=O)c1c(NC(=O)C2CC(C)=C(C)CC2C(=O)O)sc2c1CCCCC2 (stereo not drawn),4.27% (inactive)
2,O=C(O)CCn1c(O)c(C=C2N=c3ccccc3=N2)sc1=S,-0.19% (inactive)
3,COc1cc2c(cc1OC)C(/C=C/c1ccco1)=NCC2,-9.05% (inactive)
4,CSc1ccc(CCNC(=O)C2CCN(c3nnc(-n4cccc4)s3)CC2)cc1,77.9% (active)
5,O=C(Cn1nc(Cc2cccnc2)c2ccccc2c1=O)NCC1CCCO1 (stereo not drawn),-13.8% (inactive)
6,CC1Cc2ccccc2N1C(=O)Cn1cnc2ccccc2c1=O (stereo not drawn),6.28% (inactive)
7,CC(C)OC(=O)CN1C(=O)C(=O)c2ccccc21,7.48% (inactive)
8,CSc1ccc(CNC(=O)c2ccc(NC(=O)C3=CSCCO3)cc2)cc1,98.2% (active)
9,CC(=O)Nc1ccc(NC(=O)COC(=O)c2ccccc2C(=O)c2ccccc2)cc1,-9.28% (inactive)
10,O=C1C=C(NS(=O)(=O)c2ccccc2)C(=O)c2ccccc21,1.55% (inactive)
11,Cc1ccc(OCC(=O)Nc2ccc(-c3nc4ncccc4o3)cc2)cc1,117% (active)
12,COC(=O)c1ccccc1NC(=O)C1CCN(S(=O)(=O)c2cc(OC)ccc2OC)CC1,4.15% (inactive)
13,CC/S(CC1CC1(Cl)Cl)=N\S(=O)(=O)c1ccc(C)cc1 (stereo not drawn),-2.93% (inactive)
14,CCCNC(=O)N1CCC(c2ccc3c(c2)OCO3)CC1,6.03% (inactive)
15,O=C(N/C(=C\c1ccc([N+](=O)[O-])cc1)C(=O)N1CCCCC1)c1ccco1,72.5% (active)
16,Cc1nn(-c2ccccn2)c2c1C(c1ccncc1)C1=C(CC(C)(C)CC1=O)N2 (stereo not drawn),-12.9% (inactive)
17,CC1=C(C)CC(C(=O)NNC(=O)c2ccccc2O)C(C(=O)O)C1 (stereo not drawn),-13% (inactive)
18,COc1ccc2c(c1OC)C(=O)OC2Nc1nc(-c2ccccc2)cs1 (stereo not drawn),43.4% (active)
19,COc1ccc(S(=O)(=O)N2CCCC(C(=O)NCCCn3ccnc3)C2)cc1OC (stereo not drawn),10.8% (inactive)
20,O=c1[nH]c(=S)[nH]c(O)c1/C=C1\C=Nc2ccccc21,57.7% (active)
21,COc1cc(C(=O)NCc2ccncc2)cc(Br)c1OCc1ccccc1,7.17% (inactive)
22,COc1cccc2[nH]c(C(=O)NCCc3ccccc3)cc12,1.88% (inactive)

row,SMILES,response
1,Cc1ccccc1OCCC(=O)OCC(=O)NCCc1ccc(S(N)(=O)=O)cc1,-1.82% (inactive)
2,Cc1ccc2nc(-c3ccc(NC(=O)c4cccnc4)cc3)oc2c1,17.5% (inactive)
3,Cc1nn(Cc2ccccc2)c(C)c1C(=O)N1CCN(CC(=O)Nc2ccccc2Cl)CC1,4.22% (inactive)
4,O=[N+]([O-])/C=C/c1ccc2c(ccn2Cc2ccccc2)c1,48.2% (active)
5,C#CCOCCOCCOCCNc1nc(N2CCN(C(=O)[C@H](CCCN=C(N)N)n3cc(C(N)[C@@H](C)CC)nn3)CC2)nc(N2CCN(C(=O)[C@H](CO)n3cc([C@@H](N)C(C)C)nn3)CC2)n1 (stereo partly drawn),-10.2% (inactive)
6,COc1cc(/C=C2/C(=O)ON=C2C)ccc1OCc1ccccc1F,88.8% (active)
7,CCCn1c(C)cc(/C=C(\C#N)C(=O)OCC(=O)Nc2cc(OC)c(OC)c(OC)c2)c1C,-0.22% (inactive)
8,COc1cc(/C=C2/C(=O)ON=C2C)ccc1OCc1cccc(F)c1,105% (active)
9,O=S(=O)(c1ccccc1)c1nc(Cc2ccccc2)oc1N1CCOCC1,6.12% (inactive)
10,Cc1ccc(S(=O)(=O)N(CC(=O)NN=C2CCN(C)CC2)c2ccc(F)cc2)cc1,-3.48% (inactive)
11,CCOC(=O)c1c(-c2ccccc2)oc2ccc(OCC(=O)NN)cc12,27.5% (inactive)
12,C=CCOc1ccc(/C=C2/C(=O)ON=C2C)cc1OCC,4.94% (inactive)
13,COc1ccc(NC(=O)c2sc3nc(C)nc(N4CCN(c5ccccn5)CC4)c3c2C)c(OC)c1,16.2% (inactive)
14,O=C(O)c1cc(S(=O)(=O)Nc2ccc3cn[nH]c3c2)ccc1Br,7.91% (inactive)
15,COC(=O)C1(C)NC(c2ccc(F)cc2)C2C(=O)N(c3ccccc3)C(=O)C21 (stereo not drawn),1.51% (inactive)
16,Cc1ccccc1NC(=O)C(C)OC(=O)CCC(=O)N(CC(C)C)c1c(N)n(CC(C)C)c(=O)[nH]c1=O (stereo not drawn),-6.93% (inactive)
17,COc1ccc(CCOC2OC(CO)C(OC(=O)/C=C/c3ccc(O)c(OC)c3)C(O[C@H]3O[C@@H](C)[C@H](O)[C@@H](O)[C@H]3O)C2O)cc1O (stereo partly drawn),1.58% (inactive)
18,CCN(CC(=O)Nc1ccccc1C(F)(F)F)C(=O)CSCc1c(C)noc1C,-3.25% (inactive)
19,CCCCNc1c(-c2cccc(Sc3ccc(OC)cc3)c2)nc2ccccn12,45% (active)
20,Cc1nc2ccccc2nc(C)c1=NOCc1ccc(Cl)cc1Cl,-2.95% (inactive)
21,N#CC1(NC(=O)COc2ccc3oc4ccccc4c3c2)CCCCC1,-4.35% (inactive)
22,CN(C)S(=O)(=O)Oc1ccccc1C(=O)Nc1ccccc1Cl,1.66% (inactive)

row,SMILES,response
1,O=C(/C=C/c1ccco1)NC(=S)Nc1ccccc1Br,12.9% (inactive)
2,CC1=NOC(=O)/C1=C\c1ccccc1,10.9% (inactive)
3,COc1ccc(C2=Nn3c(nnc3-c3ccccc3OC)SC2)cc1OC1CCCC1,29.8% (inactive)
4,COc1cccc(OC)c1C(=O)OCC(=O)/C(C#N)=C(\C)N,13.3% (inactive)
5,COc1ccc(OC)c(NC(=O)c2sc3nc(C)cc(C)c3c2N)c1,72.5% (active)
6,Cc1nc2ccccc2c(C)c1C(=O)c1ccc(F)cc1,1.92% (inactive)
7,CC(=O)Nc1ccc(Nc2c3ccccc3nc3ccccc23)cc1,51.1% (active)
8,CCCOc1ccc(/C=N/NC(=O)C2CC2)c(OCCC)c1,-16.2% (inactive)
9,C#CCOCCOCCOCCNc1nc(N2CCN(C(=O)CCCCCCCCCCNC(=O)Cn3cc(CCCCCN)nn3)CC2)nc(N2CCN(C(=O)CCCCCCCCCCNC(=O)[C@H](CO)n3cc(CCCSC)nn3)CC2)n1,64.5% (active)
10,Cc1ccn2cc(-c3nonc3C)cc2c1,15.2% (inactive)
11,NC(N)=Nc1nc(-c2ccccc2)c2cc(Cl)ccc2n1,8.97% (inactive)
12,CCCCN(C(=O)c1ccc(OC(F)(F)F)cc1)c1c(N)n(CCC)c(=O)[nH]c1=O,7.36% (inactive)
13,COc1cc(OC)cc(C(=O)NNC(=O)CCOc2ccccc2OC)c1,4.38% (inactive)
14,CCOC(=O)c1c(-c2ccccc2)oc2cc(Br)c(O)c(C=O)c12,56.8% (active)
15,c1ccc(CSc2ncnc3c2sc2nc(N4CCOCC4)c4c(c23)CCCC4)cc1,10.1% (inactive)
16,CCC(c1nnc(SCC(=O)NNC(=O)c2ccccc2)n1Cc1ccccc1)N(C)C (stereo not drawn),-7.18% (inactive)
17,COC(=O)c1ccc(C23CC4(C2)[C@H](CN(Cc2cccnc2)[C@@H]4c2ccccc2)C3c2ccc(Cl)nc2)cc1 (stereo partly drawn),5.54% (inactive)
18,COC(CNC(=O)Cn1ncc2ccsc2c1=O)OC,1.39% (inactive)
19,CCCN(CCc1ccccc1)C1CCc2c(O)cccc2C1 (stereo not drawn),56.8% (active)
20,C#CCOc1ccc(/C=C2/C(=O)ON=C2C)cc1OCC,-1.93% (inactive)
21,COC(=O)N/N=C/c1cn(CCCOc2ccc(C)cc2)c2ccccc12,105% (active)
22,O=C(COC(=O)CCc1c[nH]c(=O)[nH]1)Nc1ccccc1Cl,-3.16% (inactive)
